{
  "source": "PubChem BioAssay (NCATS)",
  "note": "Inconclusive results are not listed. A call without a number means that no potency is given here. Active and inactive are the calls of the source. The call rests on the fitted dose curve; in most records, active means well fitted cell-killing curve with a large enough effect; inconclusive means small, poorly fitted or top-dose-only effect; inactive means flat fitted curve, though single readings scatter. Potency means the concentration at half of the fitted maximal effect.",
  "data": [
    {"assay": "Quantitative highthroughput screen to assess conditional lethalithy of P12 Ichikawa cells grown in RPMI1640 with untreated serum (RPMI+s) (AID 1963881); further: nearly all actives have a fitted effect of over 35% in size", "details": "ATP luminescence, 48 h; Potency: viability; series mostly up to 45.8 µM", "excerpt": "Assay Provider: Jason Cantor Ph.D.\nDepartment of Biochemistry\nUniversity of Wisconsin-Madison, Madison, WI, USA\nChemical screening studies have identified drug sensitivities across hundreds of cancer cell lines but most putative therapeutics fail to translate. Discovery and development of drug candidates in models that more accurately reflect nutrient levels in human blood is a major challenge. Here we performed high-throughput screens in conventional versus Human Plasma-Like Medium (HPLM) to identify compounds that were \"missed\" when screening using the artificial culture condition. Sets of conditional anticancer compounds spanned phases of clinical development and included non-oncology drugs were assessed. […] We also traced conditional phenotypes for several chemotherapeutics to availability of HPLM-specific metabolites and confirmed others for compounds whose reported targets are encoded by nonessential genes. Our findings establish generalizable strategies for exploiting conditional lethality in HPLM to reveal therapeutic candidates and mechanisms of action in cancer cells.\nDescribed herein are the results of each viability screens against three cell lines: NOMO1 (an acute myeloid leukemia cell line); P12-Ichikawa (a T-cell acute lymphoblastic leukemia); and SEM (a B-cell ALL). Each assay was screened using 3 different cell culture media: homemade human plasma-Like medium with 10% dialyzed fetal bovine serum (HPLM+ds); RPMI1640 with 10% untreated FBS and 5mM glucose (RPMI+s); and RPMI1640 with 10% dialyzed fetal bovine serum and 5 mM glucose (RPMI+ds).\nPROTOCOL TABLE (as described by Inglese J, Shamu CE and Guy RK. 2007)\nSEQUENCE No. (e.g., 1, 2, 3, etc.); […] (e.g., Cells, Incubation, Reagent, etc.); VALUE and DESCRIPTION.\n1; Cells; 5 uL; white, solid bottom 1536-well Greiner assay plate.\n2; Compounds; 23 nL; Kalypsis pin tool (Wako USA) equipped with a 1536-well pin head to transfer to the assay plates.\n3; Incubation; 48 hours; 37C incubation.\n4; Reagent; 3 uL; CellTiter Glo (Promega).\n5; Incubation; 5 min, room temperature\n6; Detection; Luminescence, Viewlux PerkinElmer.\nNOTES (numbers refer to Sequence numbers above)\n1. Briefly, 5 ul of cell reagent was dispensed using a Multidrop Combi Dispenser. The NOMO1 and SEM cells were plated at 500 cells/well and the P12-Ichikawa line at 1000 cells/well.\n2. After seeding the cells, 23 nL of MIPE 4.1 library compounds (in DMSO) were added to each plate using a Kalypsys 1536 Pintool dispenser. Bortezomib at final concentration of […] and DMSO were added to each plate as positive and negative controls respectively. For each screen, MIPE 4.1 compounds were added over an eleven-point concentration range […] in 3-fold dilutions.\n3. Each plate was covered with a stainless steel gasketed lid to prevent evaporation and incubated for 48 hour at 37C, 95% relative humidity, and 5% CO2.\n4-5. Three microliter CellTilter-GloTM luminescent substrate mix (Promega) reagent was added to the assay plate and incubated at room temperature for 5 min.\n6. The luminescence signal was measured using a ViewLux (PerkinElmer) multiplate reader with a 2 second exposure time per plate. Data for each compound were normalized as percent viability such that measurements for DMSO and the empty well controls in each plate were defined as 100% and 0%, respectively.", "values": [
      {"molecule": "O=C1c2c(O)cccc2[C@@H]([C@@H]2O[C@H](CO)[C@@H](O)[C@H](O)[C@H]2O)c2cc(CO)cc(O)c21", "Potency": "inactive"},
      {"molecule": "CS(=O)c1ccc(-c2nc(-c3ccc(F)cc3)c(-c3ccncc3)[nH]2)cc1", "note": "(stereo not given)", "Potency": "7620 nM (active)"},
      {"molecule": "Cc1c(CCOc2ccc(C(=O)O)cc2)c2cc(Cl)ccc2n1C(c1ccccc1)c1ccccc1", "Potency": "inactive"},
      {"molecule": "Oc1cc2c(cc1O)C1c3ccc(O)c(O)c3OCC1(O)C2", "note": "(stereo not given)", "Potency": "inactive"},
      {"molecule": "COC(=O)Nc1nc2ccc(C(=O)c3cccs3)cc2[nH]1", "Potency": "29.6 nM (active)"},
      {"molecule": "Cc1cnc(-c2cc(N3CCN(C(=O)CCS(C)(=O)=O)CC3)ncc2Cl)c(C)c1", "Potency": "inactive"},
      {"molecule": "COc1cc2c(Nc3ccc(Br)cc3F)ncnc2cc1OCC1CCN(C)CC1", "Potency": "inactive"},
      {"molecule": "Cc1[nH]c(C=C2C(=O)Nc3ccccc32)c(C)c1CCC(=O)O", "Potency": "13200 nM (active)"},
      {"molecule": "O=c1c(-c2ccc(O)cc2)coc2cc(O[C@@H]3O[C@H](CO)[C@H](O)[C@H](O)[C@H]3O)ccc12", "Potency": "inactive"},
      {"molecule": "CCC[C@H](Nc1nc(-c2ccc(NC(=O)NCC)c(OC)c2)ncc1C)c1cccnc1", "Potency": "41.8 nM (active)"},
      {"molecule": "CC1=C(CC(=O)O)c2cc(F)ccc2C1=Cc1ccc(S(C)=O)cc1", "note": "(stereo not given)", "Potency": "inactive"},
      {"molecule": "O=C1Nc2ccc(I)cc2C1=Cc1cc(Br)c(O)c(Br)c1", "Potency": "inactive"},
      {"molecule": "COCCn1c2c([n+](Cc3cnccn3)c1C)C(=O)c1ccccc1C2=O", "Potency": "166 nM (active)"},
      {"molecule": "CN(C)N=Nc1nc[nH]c1C(N)=O", "Potency": "2090 nM (active)"},
      {"molecule": "Cc1oncc1C(=O)Nc1ccc(C(F)(F)F)cc1", "Potency": "inactive"},
      {"molecule": "Nc1ncnc2ccccc12", "Potency": "inactive"},
      {"molecule": "Cc1cnc(Nc2ccc(OCCN3CCCC3)cc2)nc1Nc1cccc(S(=O)(=O)NC(C)(C)C)c1", "Potency": "inactive"},
      {"molecule": "O=C(Nc1ccccc1-c1cn2c(CN3CCNCC3)csc2n1)c1cnc2ccccc2n1", "Potency": "26400 nM (active)"},
      {"molecule": "COc1cc2c(NC3CCN(C(C)C)CC3)nc(C3CCCCC3)nc2cc1OCCCN1CCCC1", "Potency": "23500 nM (active)"},
      {"molecule": "CC[C@]12C=CCN3CC[C@@]4(c5cc([C@@]6(C(=O)OC)C[C@H]7C[C@@H](C(C)(F)F)CN(Cc8c6[nH]c6ccccc86)C7)c(OC)cc5N(C)[C@H]4[C@@](O)(C(=O)OC)[C@H]1OC(C)=O)[C@@H]32", "Potency": "26.4 nM (active)"},
      {"molecule": "CN(C)[C@@H](CCOc1cccc2ccccc12)c1ccccc1", "Potency": "inactive"},
      {"molecule": "N#CC(c1ccnc(NCCc2cccnc2)n1)c1nc2ccccc2s1", "note": "(stereo not given)", "Potency": "inactive"},
      {"molecule": "CCC(=C(CC)c1ccc(O)cc1)c1ccc(O)cc1", "Potency": "inactive"},
      {"molecule": "O=C(O)c1cc(=O)c2c(OCC(O)COc3cccc4oc(C(=O)O)cc(=O)c34)cccc2o1", "Potency": "inactive"},
      {"molecule": "CCC(C)n1ncn(-c2ccc(N3CCN(c4ccc(OC[C@H]5CO[C@](Cn6cncn6)(c6ccc(Cl)cc6Cl)O5)cc4)CC3)cc2)c1=O", "note": "(stereo not given in full)", "Potency": "inactive"},
      {"molecule": "NS(=O)(=O)c1cc2c(cc1Cl)NC=NS2(=O)=O", "Potency": "inactive"},
      {"molecule": "CN1CCN(CCCN2c3ccccc3Sc3ccc(C(F)(F)F)cc32)CC1", "Potency": "11800 nM (active)"},
      {"molecule": "CC(C)C[C@H](NC(=O)[C@@H](NC(=O)c1cccc(-c2ccccc2)n1)[C@@H](C)O)B(O)O", "Potency": "37.2 nM (active)"},
      {"molecule": "CCN(C(=O)c1c(O)c2c(Cl)cccc2n(C)c1=O)c1ccccc1", "Potency": "2350 nM (active)"},
      {"molecule": "COc1ncc(-c2ccc3nccc(-c4ccnnc4)c3c2)cc1NS(=O)(=O)c1ccc(F)cc1F", "Potency": "743 nM (active)"},
      {"molecule": "Cc1ncc([N+](=O)[O-])n1CC(C)O", "note": "(stereo not given)", "Potency": "inactive"},
      {"molecule": "CC1=C(C(=O)Nc2cc3cn[nH]c3cc2F)C(c2ccc(Cl)cc2F)N=C(c2ccnc(Cl)c2)N1", "note": "(stereo not given)", "Potency": "18700 nM (active)"},
      {"molecule": "C=CC(=O)Nc1cccc(Nc2nc(NC3CCC(N(C)C)CC3)nc3c2ncn3C(C)C)c1", "note": "(stereo not given)", "Potency": "3320 nM (active)"},
      {"molecule": "OCCN1C[C@H](O)[C@@H](O)[C@H](O)[C@@H]1CO", "Potency": "2640 nM (active)"},
      {"molecule": "CC1CNc2c(cccc2S(=O)(=O)N[C@@H](CCCN=C(N)N)C(=O)N2CC[C@@H](C)C[C@@H]2C(=O)O)C1", "note": "(stereo not given in full)", "Potency": "inactive"},
      {"molecule": "O=Nc1c(-c2c(O)[nH]c3cc(Br)ccc23)[nH]c2ccccc12", "Potency": "4690 nM (active)"},
      {"molecule": "Nc1nc(Cl)nc2c1ncn2[C@H]1C[C@H](O)[C@@H](CO)O1", "Potency": "187 nM (active)"},
      {"molecule": "O=C(C=Cc1ccc(O)cc1)c1ccc(O)cc1O", "Potency": "16600 nM (active)"},
      {"molecule": "COC(=O)C[C@](O)(CCCC(C)(C)O)C(=O)O[C@@H]1C(OC)=C[C@]23CCCN2CCc2cc4c(cc2[C@H]13)OCO4", "Potency": "inactive"},
      {"molecule": "CCN(CCO)CCCC(C)Nc1ccnc2cc(Cl)ccc12", "note": "(stereo not given)", "Potency": "10500 nM (active)"}
    ]}
  ]
}
